Screen size: about 2,200 compounds; about 480 (22%) were called active. Not all results are given here. Entries with a potency or affinity are not part of this list. Values without a mark were called inactive. The rule behind the calls is not given here.
Assay: S. Typhimurium GFP fluorescence modified counterscreen for PhoP regulon inhibitor project dose response (AID 1981);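 note: 0% = induced DMSO wells and 100% = uninduced wells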
Settings: 4 h; series mostly up to 150 µM; inhibition: at the top concentration

Point of comparison: `CCOC(=O)C1=C(c2ccccc2)NC(SC)=C(C#N)C1c1ccco1` (stereo not given), “inhibition” value 4.7%. Against it:
- Cc1cccc(C(=O)O/N=C2\CCSc3ccc(C)cc32)c1 — lower, -14.1%
- Cc1cccc(OCC(=O)N(Cc2cccs2)C2CCS(=O)(=O)C2)c1C (stereo not given) — lower, -15.6%
- O=c1c2c([nH]c3ccccc13)CCCCC2 — higher, 19.2%
- CCCOc1ccc(/C=N/O)cc1 — lower, -3.17%
- O=C(C[n+]1cc(-c2ccccc2)n2c1CCCCC2)c1ccc(Cl)cc1 — lower, -1.46%
- Clc1ccc(-c2c[n+](Cc3ccc(Cl)cc3Cl)c3n2CCCCC3)cc1 — lower, -3.21%
- Clc1ccc(C[n+]2cc(-c3ccc(Cl)cc3)n3c2CCC3)cc1 — higher, 7.72%
- C/C(=N/Nc1nc(-c2ccc(Cl)cc2)cs1)c1cccs1 — lower, -14.2%
- CCN(CC)CC(=O)Nc1nc(-c2ccc(Cl)cc2)cs1 — lower, -7.54%
- CCOC(=O)Cc1ccc(NS(=O)(=O)c2ccc(SC)cc2)cc1 — lower, -8.64%
- CCOC(=O)N1CCN(C(=O)c2ccc(NC(=O)c3ccc(C)cc3)cc2)CC1 — higher, 12.8%
- O=C(O)C1CCC(N2C(=O)C3CCCCC3C2=O)CC1 (stereo not given) — lower, -1.85%
- COC(=O)c1sccc1NC(=O)c1cccnc1 — lower, 0.03%
- Cc1ccc(Nc2nnc(C3C(=O)N(C)C4(C)CC3c3cc(Br)ccc3O4)s2)cc1 (stereo not given) — lower, -4.36%
- Cc1ccc(S(=O)(=O)c2c(C(=O)c3ccccc3)cnc3cc4c(cc23)OCCO4)cc1 — higher, 16.2%
- CC1(C)CC(=O)C2=C(C1)N(Cc1ccccc1)C(=O)C2(O)C(F)(F)F (stereo not given) — lower, 2%
- CCN1C(=O)/C(=C/N2CC(C)CC(C)C2)SC1=S (stereo not given) — lower, -15.7%
- CN(CCO)c1cc(Sc2nc3ccccc3s2)c2nonc2c1[N+](=O)[O-] — lower, 0.73%
- Cc1cc([N+](=O)[O-])ccc1NC(=O)Cc1ccc(F)cc1 — lower, -22.2%
- O=C(CSc1n[nH]c(=O)[nH]c1=O)N/N=C/c1ccccc1 — lower, -7.06%
- Cc1ccc([N+](=O)[O-])cc1NC(=S)NC(=O)C(C)(C)C — lower, -14.7%
- Cc1ccccc1-n1c(C)cc(/C=N/Nc2ccc([N+](=O)[O-])cn2)c1C — lower, 0.91%
- O=C(CSc1nc2ccccc2s1)Nc1ccc(N2CCOCC2)c(Cl)c1 — lower, -4.65%
- Cc1ccsc1/C=N/NC(=O)Cn1cnc2ccccc21 — lower, -7.04%
- COc1ccc(NC(=O)c2sccc2SCC#N)cc1 — lower, -8.07%
- CC(=S)c1c(C)cc2cc(C)ccn12 — lower, -0.73%
- CN(C)c1ccnc(Oc2ccc(F)cc2)c1C#N — lower, -6.5%
- CCn1c(SCc2ccc(F)cc2)nnc1C1CCN(S(=O)(=O)c2ccc(OC)cc2)CC1 — lower, -8.67%
- Cc1ccc(C(C)C)c(OCC(=O)Nn2c(=O)[nH]c3ccccc3c2=O)c1 — higher, 10%
- COc1ccc(S(=O)(=O)N2Cc3ccccc3CC2C(=O)N2CCOCC2)cc1OC (stereo not given) — lower, -0.72%
- CCNC(=O)NC1(C(=O)Nc2ccc3c(c2)OCCO3)CCCCC1 — lower, -6.31%
- CCN(CC)c1ccc(S(=O)(=O)Nc2cc(Cl)ccc2Cl)cc1NC(=S)NC(=O)C1CCCC1 — lower, -28.7%
- CCN1CCN(Cc2ccc(C)cc2C)CC1 — lower, -22.1%
- Cc1ccc(C2NNC(=O)C2NC(=O)c2ccccc2)cc1 (stereo not given) — lower, -8.3%
- Cc1nc(N)sc1Cc1ccc2c(c1)OCO2 — lower, -1.43%
- C=CCNc1sc(C(=O)c2ccc(C)cc2)c(N)c1C#N — higher, 7.13%
- COC(=O)C(CCSC)NC(=O)c1cccc([N+](=O)[O-])c1 (stereo not given) — lower, 1.67%
- NC(=O)c1cnn(Cc2ccc(Cl)cc2)c1N — lower, -11.2%
- Cc1nc2c(Cl)cccc2c2c1CC(CBr)O2 (stereo not given) — higher, 8.79%
- CC(=O)NC12CC3CC(C1)CC(C(=O)OCC(=O)c1ccc4c(c1)OCCO4)(C3)C2 — lower, -5.94%
- O=C1CC(c2ccco2)CC(O)=C1C=Nc1cc(Cl)cc(Cl)c1 (stereo not given) — higher, 4.95%
- Cc1cccc(NC(=O)c2cc(N3C(=O)CCC3=O)ccc2Cl)n1 — lower, -10.7%
- Cc1oc(CC(C)C)c(CN2CCCC2)c1C(=O)O — lower, 3.44%
- Cn1ncc(N=Cc2ccccc2O)c1C(=O)Nc1ccccc1 — lower, -4.37%
- O=C(Cc1cccs1)Nc1nc2c(s1)CCCC2 — lower, -17.5%
- Cn1cccc1C1NC(=O)c2c(sc3c2CCC(C(C)(C)C)C3)N1 (stereo not given) — higher, 5.09%
- Cc1c(NS(=O)(=O)c2ccc(N(C)C3CCCCC3)c([N+](=O)[O-])c2)c(=O)n(-c2ccccc2)n1C — higher, 8.27%
- CCCCOc1ccc(NC(=O)Nc2nnc(C)s2)cc1 — lower, -0.03%
- COc1cccc2[nH]c3c(N4CCN(Cc5ccc6c(c5)OCO6)CC4)ncnc3c12 — higher, 11.1%
- O=C(NCc1cccs1)Nc1cccs1 — lower, -6.17%
- O=C(c1cccc(S(=O)(=O)N2CCOCC2)c1)N1CCCC1 — lower, -6.02%
- O=C1C2CCCN2c2ccc(S(=O)(=O)N3CCOCC3)cc2N1Cc1ccccc1F (stereo not given) — higher, 8%
- Cc1ccc(/C=C/C(=O)c2ccccc(=O)c2O)cc1C — higher, 15.5%
- O=C(CSc1nncs1)Nc1ccc2c(c1)OCCO2 — lower, -10.3%
- Cc1cccc(C)c1Nc1nnc(SCC(=O)Nc2sccc2C#N)s1 — lower, -5.47%
- COc1ccccc1N1CCN(C/C(O)=C(\C#N)c2nc(-c3ccccc3)cs2)CC1 — higher, 38.2%
- O=C(CCN1CCN(c2ccc(F)cc2)CC1)Nc1ccccc1F — lower, -7.81%
- Cc1sc(NC(=O)c2ccco2)c(CN2CCN(c3ccc(F)cc3)CC2)c1C — lower, -1.58%
- COc1ccc(C(=O)Oc2c(CN3CCOCC3)cc(Cl)c3cccnc23)cc1 — lower, -4.17%
- COc1ccc(CN2CCOCC2)cc1Br — lower, -4.59%
- CNc1ncc(Cc2ccccc2)s1 — lower, -5.18%
- COC(=O)c1[nH]c2ccc(C)cc2c1NC(=O)Nc1ccc(OC)cc1 — higher, 15.2%
- CC(=O)Nc1ccc(S(=O)(=O)N2CCC(n3cnc4cc(F)ccc43)CC2)cc1 — lower, -8.65%
- CC(=O)c1c(C)n([O-])c2ccccc2[n+]1=O — lower, 1.77%
- O=C(CSc1nc2[nH]ncc2c(=O)[nH]1)N1CCCCC1 — lower, -11.2%
- Cc1ccc2nc(C(F)OC(F)(F)F)[nH]c2c1 (stereo not given) — lower, -19.4%
- Nc1cccc(-c2nc3ccc(N)cc3s2)c1 — higher, 22.6%
- O=[N+]([O-])/C=C/c1cc2ccccc2[nH]1 — higher, 32.9%
- CCN(CC)CCN(Cc1cc2cc3c(cc2[nH]c1=O)OCCO3)C(=O)NC1CCCCC1 — lower, -14.5%
- c1ccc(Oc2cc(-c3ccccc3)ncn2)cc1 — lower, 2.31%
- COc1ccc(CN2C(=O)Cc3c2nc(N)c2c(N)nc(N4CCCCC4)c(C#N)c32)cc1 — higher, 25.6%
- C=COC(=O)CSc1snc(SCC(=O)OC)c1C#N — lower, -13%
- Cc1cccc2nc(CSc3nc4ccccc4o3)cn12 — lower, 1.89%
- O=C(Cc1ccccc1)NC1c2ccccc2-c2ccccc21 — lower, -8.08%
- O=C(CSCc1ccccc1)Nc1ccc2c(c1)OCO2 — lower, -12.3%
- O=C(NCc1ccco1)C1CC(=O)N(CCc2ccccc2)C1 (stereo not given) — lower, -2.95%
- Cn1cccc1CC(=O)NNC(=S)Nc1ccc(Cl)cc1 — lower, 1.77%
- NC1=NC(=Nc2ccc(Br)cc2)c2ccccc21 — lower, -1.28%
- N#C/C=C(/N)c1ccc(Br)cc1 — higher, 7.34%
- O=c1c(Cl)c(Cl)cnn1-c1ccccc1 — higher, 12.9%
- O=C(Cc1cn2ccsc2n1)Nc1ccccc1Oc1ccccc1 — lower, -11.4%
- N#CC1=C(N)N=C(SCc2cccc3ccccc23)C(C(N)=O)C12CCCCC2 (stereo not given) — higher, 34.8%
- CCCCn1c(/N=C/c2ccccc2NS(=O)(=O)c2ccc(C)cc2)nc2ccccc21 — higher, 15.6%
- FC(F)(F)c1cccc(NC(=S)NCCN2CCOCC2)c1 — lower, -26%
- Nc1nc(CSc2nc3ccccc3[nH]2)nc(N2CCOCC2)n1 — lower, -4.29%
- CN1/C(=C\C=N\NC(=O)c2ccccc2Br)C(C)(C)c2ccccc21 — lower, 3.5%
- CC(C)=CCN1CCN(Cc2ccoc2)CC1CCO (stereo not given) — lower, -23.8%
- COc1ccc(N2C(=O)[C@@H]3[C@H](C2=O)[C@H]2c4ccccc4C=CN2[C@@H]3C(=O)Nc2ccccc2)cc1 — higher, 12.3%
- COc1ccc(C(C(=O)NC2CCCC2)N(C(=O)c2ccoc2C)c2cc(C)cc(C)c2)cc1 (stereo not given) — lower, -16.8%
- Cc1cc(C)nc(Nc2ccc(N3CCCC3)cc2)n1 — higher, 35.5%
- Cc1ccc(Nc2nc(N)nc(CC#N)n2)cc1 — higher, 12.2%
- CSc1nnc(NC(=O)CCc2ccccc2)s1 — higher, 31.3%
- CCN(CC)CCOc1ccc2c(c1)C(=NNC(=O)c1ccccn1)c1cc(OCCN(CC)CC)ccc1-2 — higher, 21.5%
- CCOC(=O)C(C)/C(C)=N/NC(=O)c1cc2ccccc2cc1O (stereo not given) — higher, 35%
- O=C1CC(N2CCN(Cc3ccccc3)CC2)C(=O)N1c1ccccc1 (stereo not given) — lower, -3.65%
- NC(=O)c1c(N)sc2c1CCCCC2 — lower, -4.1%
- COc1cccc(C2CC(c3ccccc3OC)n3nc(N)nc3N2)c1 (stereo not given) — lower, -9.32%
- COc1ccc(CC(=O)n2nc(-c3ccccc3)nc2NCc2ccco2)cc1 — lower, -5.7%
- CCn1c(Cc2ccccc2)nnc1SCC(=O)Nc1ccc(S(N)(=O)=O)cc1 — lower, -19.4%
- C/C(=N\NC(=O)c1c(Cl)c(C)nn1C)c1cccc(NC(=O)COc2ccc(Cl)cc2)c1 — lower, 0.33%
- COc1cccc(/C=N/n2c(C)nc3ccccc3c2=O)c1O — lower, 2.55%
- Cc1cccc(C)c1OCC(=O)Nn1c(COc2ccccc2)nc2ccccc2c1=O — lower, -24.9%
- C=CCNC(=O)c1ccc(N(C)S(=O)(=O)c2ccc(OC)cc2)cc1 — lower, 4.47%
- O=C(Nc1nc2ccc(SC(F)F)cc2s1)c1ccc2c(c1)S(=O)(=O)c1ccccc1C2=O — lower, -4.49%
- Oc1ccc(Nc2nc(-c3cccs3)cs2)cc1 — higher, 30.8%
- COC(=O)c1cc(C)nc2c1C(=O)C(=O)C=C2N1CCOCC1 — higher, 7.24%
- Nc1ccc(Nc2ccccc2N)cc1 — higher, 19%
- Nc1ccc(Nc2ccccc2)c(Cl)c1 — lower, 3.59%
- O=C(OCC(=O)c1ccc(S(=O)(=O)N2CCCC2)cc1)C1=COCCO1 — higher, 5.66%
- O=C(NC(NC(=S)Nc1ccc(Cl)c(Cl)c1)C(Cl)(Cl)Cl)c1ccco1 (stereo not given) — lower, -7.65%
- O=C(NCc1ccco1)c1ccc(Br)s1 — lower, -1.93%
- CCCCN(C)C(=O)c1cn(C)c2ccc(S(=O)(=O)N(C)C)cc2c1=O — higher, 5.65%
- CCOC(=O)c1cnc(SCC(=O)Nc2ccc(N3CCOCC3)c(Cl)c2)nc1N — lower, -2.55%
- Cc1nc(NCc2ccc3c(c2)OCO3)c2oc3ccccc3c2n1 — lower, -17.7%

— PubChem BioAssay AID1981 (Southern Research Specialized Biocontainment Screening …, 2009)
